CYP2C9 inhib = inhibitors of human CYP2C9; inhibition, % at 5 µM; CYP2C9 Supersomes, luciferin-H conversion, luminescence; actives 20% (n = 96,000);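 active = blocking of liver enzyme CYP2C9 beyond about 50% at 5 µM, limit read from the data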
CYP2C19 inh = inhibitors of human CYP2C19 | actives 21% (n = 96,000) | inhibition, % at 5 µM | AID 778 | CYP2C19 Supersomes, luciferin-H EGE luminescence, 30 min;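 active = CYP2C19 inhibition above a set limit at 5 µM in the primary screen, cut at about 50% in these data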;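 also: plate controls were negative control wells for no effect and 2.5 mM tranylcypromine positive control for full effect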
Cav3 T inh = human Cav3.2 channel inhibition, primary screen. O95180. AID 449739. B-score at 10 µM. Cav3.2-expressing cells, Fluo-4 calcium fluorescence FDSS; stronger effect = lower value. actives 4% (n = 100,000);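 active = single-dose well whose peak fluorescence ratio is a statistical outlier from its plate by either plate-standardised score or position-corrected B-score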
CYP2C19 act = cytochrome P450 2C19 (human) activation | P33261 | AID 1025 | 96,000 tested, under 10 active | activation factor at 5 µM | recombinant CYP2C19, luciferin-H EGE luminescence; stronger effect = higher value; 0 = fully inhibited enzyme, 1 = untreated enzyme;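 active = activation factor of at least 2 at 5 µM in the primary screen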;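 also: 0 = wells with 2.5 mM tranylcypromine and 1 = vehicle-only wells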
CYP2C9 act = activators of human CYP2C9; actives 1.4% (n = 96,000); recombinant CYP2C9, luciferin-H conversion, luminescence; stronger effect = higher value; factor 1 = untreated enzyme, 0 = blocked; activation factor at 5 µM; AID 1024;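 active = activation factor of 2 or more for CYP2C9 at a 5 µM dose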;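 also: 0 = sulfaphenazole-blocked wells and 1 = vehicle-only wells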
* hit, by the source's call; · = no result shown. Most compounds without a hit are left out; they make up all but 27% or so of the library.

SMILES | CYP2C9 inhib | CYP2C19 inh | Cav3 T inh | CYP2C19 act | CYP2C9 act
C(=C\c1ccccc1)/CSc1nnc(-c2ccccc2)n1Cc1ccco1 | 49 | 47 | -5.8* | 0.5 | 0.5
CC(C)(C)NC(=O)CSc1ncnc2c1nnn2Cc1ccccc1Cl | -7 | 29 | -0.81 | 0.7 | 1.1
Cc1cccc(N2C(=O)CC(N3CCC(c4nc5ccccc5[nH]4)CC3)C2=O)c1 (centres undefined) | -4 | -6 | 0.95 | 1.1 | 1
CCOc1ccc(Br)cc1CC(=O)O | · | · | 0.14 | · | ·
O=C(c1cccc(N2C(=O)C3CC=CCC3C2=O)c1)N1CCCCCC1 (centres undefined) | · | · | 1.1 | · | ·
CC(C)N(Cc1nc(-c2ccccc2)no1)C(=O)CSc1ccccc1 | 79* | 92* | -4.2* | 0.1 | 0.2
CC1CCCC(NC(=O)COC(=O)c2ccc(N(C)C)cc2)C1C (centres undefined) | 54* | 83* | -2.2 | 0.2 | 0.5
Cc1cc(NC(=O)Cn2cnc3sc(C)c(-c4ccccc4)c3c2=O)no1 | · | · | -2.2 | · | ·
COCc1cc(=O)n2[nH]c(SCc3ccccc3)nc2n1 | -8 | -4 | -0.045 | 1 | 1.1
Cc1ccc(-c2nnn(CC(=O)N(Cc3ccco3)C(C(=O)NC(C)(C)C)c3cccs3)n2)o1 (centres undefined) | · | · | -6.3* | · | ·
CCOC(=O)CS(=O)(=O)c1nc(-c2ccccc2)cc(C(F)(F)F)n1 | 59* | 45 | 0.96 | 0.5 | 0.4
Cc1ccc(C)c(NC(=O)CNS(=O)(=O)c2ccccc2)c1 | -105 | 79* | -0.033 | 0.2 | 2.1*
Cc1ccc(-n2nnnc2SCC(=O)N2CCc3ccccc3C2)cc1 | · | · | -1.3 | · | ·
Cc1ccccc1-n1c(SCc2c(C)noc2C)nnc1-c1ccncc1 | 51* | 78* | -0.033 | 0.2 | 0.5
CCOC(=O)c1ccc(NC(=O)C2CCCN(S(=O)(=O)c3ccc(F)cc3)C2)cc1 (centres undefined) | 31 | 34 | -3.1 | 0.7 | 0.7
O=C(Nc1ccccc1)OCCNC(=O)c1cccc(Cl)c1 | 87* | 93* | -1.4 | 0.1 | 0.1

Screens as filed in PubChem.
